# Shiga toxin inh – inhibitors of Shiga toxin in Vero cells; Vero cells, Shiga toxin protein synthesis inhibition reporter; AID 2315; inhibition, % at 38.7 µM; 290,000 tested, 9.2% active; in the data active = inhibition mostly above about 28%, no sharp cut-off; inactive = mostly below about 43%; also: 0% is about no effect
# Cycloheximide cs – counter-screen hit for Shiga toxin inhibitors, cycloheximide. AID 2314. max response, %. cell reporter, cycloheximide protein synthesis inhibition counterscreen. 300,000 tested, 12% active; in the data active = max response mostly above about 13%, no sharp cut-off; inactive = mostly below about 14%; also: read at 38.3 µM for the half of the compounds with a filed dose; 0% is about no effect
# Marburg entry inh – inhibitors of Marburg virus binding or cell entry | 300,000 tested, 1.8% active | Marburg virus pseudotyped entry inhibition, cell reporter | Potency, µM (top dose mostly 37.8 µM), for the others: top-dose activity change, negative = inhibition, actives largely listed as inhibitors; calls by dose curve; tested in HEK293 cells; also: potency is read from the fitted curve at half-maximal effect; % is scaled to controls: 0 for no effect and ±100 for the full control effect
# LASV entry inh – blocks Lassa virus binding to or entry into cells. Lassa virus pseudotype entry inhibition, cell reporter. Potency, µM (doses to about 37.9 µM), inactives show at the top dose activity change, negative = inhibition, most hits filed as inhibitors. 300,000 tested, 1.2% active. AID 540256; calls by dose curve; tested in HEK293 cells; also: potency is read from the fitted curve at half-maximal effect; % is scaled to controls: 0 for no effect and ±100 for the full control effect; nearly all actives have a fitted effect of over 50% in size
# Active calls of the source: *; ? = inconclusive; . = not tested or not shown; [ ] = another dose, or the depositor's remark. An excerpt weighted towards active compounds, which were near 12% of everything screened.
SMILES,Shiga toxin inh,Cycloheximide cs,Marburg entry inh,LASV entry inh
O=C(c1cccs1)N1CCN(c2ccc(Cl)cc2)CC1,19.8,22.2*,?,9.3%[46.1 µM]
Cc1ccc(C(=O)Nc2ccnc(-c3cccnc3)n2)cc1,45.5,35.9*,.,.
COC(=O)c1ccc(N=NNc2cccc(Br)c2)cc1,74.3*,63.4*,2.8%,?
Cc1ccccc1C1CC(=O)c2ccccc2C1C (stereo unspecified),.,.,?,-5.9%[46.1 µM]
COC(=O)c1c(C)nc(C)c(C(=O)OC)c1-c1ccccc1[N+](=O)[O-],0.8,-5.7,.,.
Cc1c(C(=O)OC(C)C)sc(NC(=O)C2c3ccccc3Oc3ccccc32)c1C(=O)OC(C)C,.,.,?,-20.6%[46.1 µM]
Cc1cc2oc3c(c(=O)c2cc1C)C1(C(=O)N(C)c2ccccc21)N(CCO)C3=O (stereo unspecified),.,.,20.7%[46.1 µM],-1.2%[46.1 µM]
Cc1ccc(-c2csc(NC(=O)c3ccc(Br)cc3)c2C(=O)O)cc1,14.7,12.7,1.26µM*,?
Cc1ccc(NC(=S)NNC(=O)c2nnn(-c3ccccc3)c2C)cc1,59.3*,37.0*,4.8%,14.0%
Cc1ccc(N(C[C@@H](O)CN(C)C)S(=O)(=O)c2ccccc2)cc1,.,.,1.1%,.
Cc1cccc(CSc2nc3ccncc3n2CC(=O)Nc2ccc(C)c(C)c2)c1,29.2,27.3*,?,-0.1%
O=C(N/N=C/c1ccccc1O)C(=O)N1CCCCCC1,20.6,20.1*,-9.8%[46.1 µM],?
O=C(Cn1cc(S(=O)(=O)Cc2cccc([N+](=O)[O-])c2)c2ccccc21)N1CCOCC1,-2.0,-2.3,23.3%,6.0%
O=C(CSc1ccc(-c2ccc(F)cc2)nn1)N1CCCCC1,49.1*,10.7,?,?
NC(=NC(=O)c1ccccc1)N1CCN(C(c2ccccc2)c2ccccc2)CC1,-14.3,-0.9,-20.6%[46.1 µM],4.3%[46.1 µM]
CCn1c(COc2ccc(OC)cc2)nnc1SCc1nc2ccccc2c(=O)[nH]1,-16.6,-1.2,.,.
Cc1cccc2sc(NNC(=O)c3ccc4c(c3)OCCO4)nc12,75.9,12.4,-2.5%,16.0%
Cc1ccc(C(=O)/C=C/NCc2ccc(F)cc2)cc1,93.3*,48.1*,22.1%,-11.7%
Cc1ccccc1NC(=O)c1ccccn1,57.5*,28.7*,.,.
COc1ccc(C(=O)NCCc2csc(-c3ccc(Cl)cc3)n2)cc1,.,.,.,1.8%[46.1 µM]
CSc1ccc(NC(=O)Nc2cc(C)ccn2)cc1,171.2*,55.4*,7.08µM*,7.08µM*
Cc1c(C(=O)Nc2cccc([N+](=O)[O-])c2)sc2ncn(CC(=O)N3CCOCC3)c(=O)c12,-1.6,-7.8,-6.2%[46.1 µM],15.9%[46.1 µM]
O=C(COC(=O)c1c(Cl)cccc1Cl)Nc1ccccc1Br,17.6,26.4*,-28.9%,1.8%
O=C(COc1ccccc1)N1CCN(C(=O)c2ccc([N+](=O)[O-])cc2)CC1,35.9,48.0*,6.3%,1.7%
O=C(Nc1ccc2c(c1)OCO2)c1cccc(Cl)c1,106.6*,48.8*,?,?
SMILES,Shiga toxin inh,Cycloheximide cs,Marburg entry inh,LASV entry inh
O=C(Nc1nc2ccsc2c(=O)s1)c1ccc(F)cc1,80.8*,45.3*,?,-13.1%
CCOC(=O)C1CCCN(S(=O)(=O)c2ccc(N3CCCCS3(=O)=O)cc2)C1 (stereo unspecified),.,.,.,-28.3%[46.1 µM]
CN(C)c1ccc(/C=N/Nc2nncc3ccccc23)cc1,108.5*,28.4*,?,?
CC(C)(C)SCCNC(=O)COc1ccccc1,15.6,27.4*,-0.1%,2.3%
O=[N+]([O-])c1ccc(/C=C/C2=NN(c3ccccc3)C(c3ccco3)C2)o1 (stereo unspecified),14.6,12.0,15.1%[46.1 µM],19.3%
COc1ccc(-c2cc(C(=O)NCc3ccco3)c3ccccc3n2)c(OC)c1,-4.3,10.4,.,.
O=[N+]([O-])c1ccc(-c2csc(N3CCCCCC3)n2)cc1,26.4,17.2*,-6.1%,?
CC(=O)N(CCN(C)C)c1nc2cc3c(cc2s1)OCCO3,65.6*,30.8*,.,.
COC(=O)c1cc(C#N)c(NCc2ccc(Cl)cc2Cl)nc1C,-9.2,-4.1,7.6%,4.2%
CCOC(=O)Cn1nnc(-c2ccc(SC)cc2)n1,67.1*,46.8*,2.1%,-23.8%
Cc1ccc(S(=O)(=O)/N=C2/C=C(Sc3ncn[nH]3)C(=O)c3ccccc32)cc1,51.0,33.0*,?,2.91µM*
Cc1ccc(NC(=O)CNS(=O)(=O)c2cccs2)cc1F,79.0*,80.0*,12.2%,?
CSc1ccccc1NC(=O)c1ccc(Cl)s1,49.3,30.3*,22.5%,?
CC1CCCN(S(=O)(=O)c2ccc(N3CCCCS3(=O)=O)cc2)C1 (stereo unspecified),.,.,.,5.0%[46.1 µM]
Nc1cccc2c1C(=O)N(CCOc1ccccc1F)C2=O,45.6*,19.0*,?,2.82µM*
CCOC(=O)c1c(O)c(Cl)c(C)[nH]c1=O,44.8,3.6,17.3%[46.1 µM],17.5%
COc1cccc(C2CC(=O)Nc3c2c(=O)n(C)c2nc4ccccc4n32)c1OC (stereo unspecified),.,.,-2.9%[46.1 µM],-0.1%[46.1 µM]
CCOc1ccccc1NC(c1nnc(-c2ccccc2)o1)c1ccc(F)cc1Cl (stereo unspecified),.,.,-18.2%[46.1 µM],1.3%[46.1 µM]
O=C(Nc1nc2c(F)cccc2s1)c1ccco1,28.3*,31.1*,.,.
CCOC(=O)CNC(=O)CSc1ncnc2c1cnn2-c1ccc(Cl)cc1,-3.6,-3.3,26.8%[46.1 µM],6.7%
Cc1nc2ccc(C(=O)N3CCCC(CO)(Cc4ccc(F)cc4F)C3)cc2nc1C (stereo unspecified),-2.0,-2.1,.,.
COc1cc(CN2CCN(CCCc3ccccc3)C(CCO)C2)cc(OC)c1O (stereo unspecified),-5.7,-4.2,.,.
CCC(=O)NC(c1ccc(OC)cc1)c1cc(Cl)c2cccnc2c1O (stereo unspecified),-7.7,-3.0,2.24µM*,2.82µM*
CCc1ccccc1NC(=O)C1CCCN(c2ncccn2)C1 (stereo unspecified),-3.4,-3.3,-1.4%[46.1 µM],2.6%[46.1 µM]
Cc1ccccc1-n1cc(-c2ccc(Br)cc2)nc1SCC(N)=O,0.6,0.4,?,?
SMILES,Shiga toxin inh,Cycloheximide cs,Marburg entry inh,LASV entry inh
Clc1cc(Cl)c(OCCCCn2cncn2)c(Cl)c1,-3.8,1.1,.,.
COc1ccccc1CNC(=O)C(NS(=O)(=O)c1ccc2c(c1)OCCO2)C(C)C (stereo unspecified),23.0,-2.6,?,-2.2%
O=C(O)C1C2C=CC(C2)C1C(=O)NCCc1ccccc1 (stereo unspecified),30.0*,12.5,7.6%,-1.6%
CCN(c1ccccc1)S(=O)(=O)c1ccc(C(=O)N(C)CCc2ccc(OC)c(OC)c2)cc1,-8.2,-5.7,-9.3%[46.1 µM],-8.8%
O=C(Nc1c(-c2cccs2)nc2ccccn12)c1ccccc1F,-3.7,-1.9,1.6%[46.1 µM],?
COc1ccc(-c2coc3cc(OC4OC(CO)C(O)C(O)C4O)ccc3c2=O)cc1 (stereo unspecified),47.4*,37.1*,.,.
Cc1ccc(NC(=O)N2N=C(c3ccc(F)cc3)CC2c2ccc(F)cc2)cc1 (stereo unspecified),14.0,8.5,-3.8%,4.1%
COC[C@H]([C@@H](O)[C@@H](O)C(=O)NCC[C@@H](C)c1nc(/C=C/C[C@H]2OC3(C[C@H](O)[C@H]2C)OC([C@@H](C[C@@H](O)[C@@H](C)[C@@H](O)[C@@H](C)/C=C(C)/C(C)=C/C=C/C(C)=C\C#N)OC)[C@@H](OP(=O)(O)O)C3(C)C)co1)N(C)C (stereo partly specified),-10.4,-15.0,.,.
Cc1ccc(NC(=O)COC(=O)c2nn(C)cc2Cl)cc1,31.5,14.6,-12.8%[46.1 µM],-0.4%[46.1 µM]
COc1ccc(Nc2ncnc3sc(C)cc23)c(OC)c1,48.1*,23.3*,4.2%,?
Cc1ccc(C(=O)CSc2nnc(C)s2)cc1,66.3*,52.7*,?,15.1%
CCOC(=O)C1CCN(C(=O)CNC(=O)c2nn(-c3ccc(OC)c(OC)c3)c(=O)c3ccccc23)CC1,37.8,20.6*,?,-2.1%[46.1 µM]
CC1CCN(c2ccc(/C=N\Nc3nncn3N)cc2[N+](=O)[O-])CC1,13.0,2.9,?,?
COCCNC(=O)c1cnn(-c2cccc(C)c2)c1-n1cccc1,.,.,.,18.8%[46.1 µM]

# Screens as filed in PubChem.
